# SRC3 inh: SRC3 coactivator transcriptional activity inhibitors, primary screen, cell-based, luminescence | Nuclear receptor coactivator 3 (Homo sapiens), Q9Y6Q9 | HEK293 GAL4-SRC3 luciferase reporter | inhibition, % at 3.6 µM | 360,000 compounds, 0.17% hits;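 active = inhibition above a per-campaign cutoff, the mean of all compounds plus 3 SD, cut at about 60% in these data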;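 note: 0% = DMSO-treated cells and 100% = gossypol-treated cells at 36 µM; higher means less SRC3-driven luciferase light from the GAL4 reporter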
# Shn3 inh set2: reduction of Shn3 3'UTR firefly luciferase signal, primary screen, Schnurri-3 inhibitor project, cell-based, Clone20 osteoblasts, set 2; Clone20 osteoblast Shn3 3'UTR firefly luciferase, 24 h; inhibition, % at 12.5 µM; 360,000 compounds, 0.52% hits;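 active = mean inhibition of at least 75% with every replicate also reaching 75%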;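 note: 0% = median of neutral control wells and 100% = pilot-screen positive control compound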
# NCOA2 inhibitor: inhibition of GAL4-SRC2 driven luciferase reporter, primary screen, SRC2 inhibitor project, cell-based, luminescence. HEK293 GAL4-SRC2 luciferase reporter. inhibition, % at 9 µM. 370,000 compounds, 0.17% hits. AID 651957, 2012;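 active = inhibition above the mean inhibition of all tested compounds plus 3 SD, set per campaign, cut at about 52% in these data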;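 note: 0% = DMSO treated cells and 100% = cells given Gossypol at 36 µM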
# NCOA1 inh: SRC1 coactivator transcriptional activity inhibitors, primary screen, cell-based, luminescence. Nuclear receptor coactivator 1 (Homo sapiens), Q15788. HEK293 GAL4-SRC1 luciferase reporter. inhibition, % at 3.6 µM. 360,000 compounds, 0.12% hits;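 active = inhibition above the campaign mean plus 3 SD, with each screening campaign given its own cutoff, cut at about 60% in these data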;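 note: 0% = DMSO treated cells and 100% = gossypol at 36 µM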
# NR5A2 inv ag: LRH-1 (NR5A2) inverse agonists, primary screen, cell-based, luminescence, HEK293T, StAR-luciferase reporter. Nuclear receptor subfamily 5 group A member 2 (Homo sapiens), O00482. LRH-1 transfected, 24 h. inhibition, % at 3.6 µM. 360,000 compounds, 0.13% hits;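 active = inhibition above the mean inhibition of all tested compounds plus 3 SD, cut at about 73% in these data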;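 note: 0% = DMSO wells and 100% = reporter-only cells lacking LRH-1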
# EBV LMP1 NFkB: EBV LMP1-driven NF-kappaB luciferase reporter inhibitors, primary screen, cell-based, luminescence, single point; LMP1-induced NF-kappaB luciferase reporter cells; inhibition, % at 12.5 µM; 350,000 compounds, 0.69% hits; AID 504558, 2011; in the data active = inhibition above about 41%;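 note: 0% = neutral control wells and 100% = reference inhibitor control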
# An asterisk follows results filed as active; / = no result given. In the library only some 1.2% were active in any assay of this set; here they are far more common.
SMILES,SRC3 inh,Shn3 inh set2,NCOA2 inhibitor,NCOA1 inh,NR5A2 inv ag,EBV LMP1 NFkB
COC(=O)[C@H](CC(C)C)N(CCCc1cn(Cc2ccccc2)nn1)S(=O)(=O)c1ccccc1Br,/,/,12,/,/,/
COCCCN1C(=O)[C@H](CC(=O)N2CCN(C(=O)C3CC3)CC2)[C@]2(C(=O)OC)CCCCC=C12,/,/,2,/,/,/
COc1ccc(CN2CN3CCc4ccccc4C3CS2(=O)=O)cc1 (stereo unspecified),/,/,15,/,/,/
O=[N+]([O-])/C=C/c1cn(Cc2ccc(Cl)cc2)c2ccccc12,19,89*,-16,-13,22,9
COc1cccc(/C=N/NC(=O)CNC(=O)/C=C\c2ccccc2)c1O,2,90*,15,12,1,6
C=C[C@]1(C)C=C2C(=O)[C@@]3(O)OC(=O)[C@@]4(CCCC(C)(C)[C@H]34)[C@@]2(O)CC1,27,95*,14,-54,25,/
c1csc(CCNc2ncnc3sc4c(c23)CCC4)c1,29,88*,17,16,46,5
CCN(CC)c1ccc(/C=N/Nc2nc(C)cc(=O)[nH]2)c(O)c1,84*,83,46,81*,33,61*
COC(=O)[C@@]1(C)[C@H]2C(=O)N(Cc3ccccc3)C(=O)[C@H]2[C@H]2CN=C(SCc3ccc(C#N)cc3)N21,-17,-12,-37,5,18,12
CNC(=O)c1nnsc1S(=O)(=O)c1ccc(Cl)cc1,16,99*,41,-13,-20,68*
O=C(OCCN1C(=O)c2cccc3c(N4CCOCC4)ccc(c23)C1=O)c1ccc(Cl)cc1Cl,23,22,-2,16,9,31
CC(=O)NCc1ccc(OCCCN2CCC(C(O)(c3ccccc3)c3ccccc3)CC2)cc1,/,/,-2,/,/,/
CCCCC(Nc1ncnc2ccccc12)C(=O)O (stereo unspecified),14,-17,-8,7,-3,4
CC(C)C(C#CC1CC1)NCc1ccc2c(c1)OCO2 (stereo unspecified),/,/,14,/,/,/
O=C(C1CCN(c2cncnc2)CC1)N1CCCC1,/,/,-32,/,/,/
Cc1sc(NC(=O)CCCC(=O)O)c(C(N)=O)c1-c1ccccc1,5,36,75*,-4,-19,11
O=[N+]([O-])c1ccc(C=CC=Cc2ccccc2)cc1,-44,-66,-30,-72,-9,-33
C/C(=N\NC(=O)c1ccc(Cl)c(Cl)c1)c1ccccn1,2,91*,-23,1,-9,73*
Oc1cccc(C=NNc2ccccn2)c1,-50,-66,-8,-44,-34,0
Cc1ccc(-c2cc(N)n[nH]2)cc1,-27,0,-33,-1,9,-9
C(#CC1=CCCCC1)CNCc1ccccc1,/,/,-2,/,/,/
COc1cc(C(C)=O)ccc1OCC(O)Cn1nc(C)c(Br)c1C (stereo unspecified),4,7,0,-30,-13,62*
N#CC(C#N)=C1C=CC=CN1/C(=C\c1ccco1)C(=O)c1ccc(Br)cc1,19,90*,-16,-22,-6,-21
NC1=NC(=O)/C(=C/c2ccc(Br)cc2)S1,-16,-21,-35,7,4,74*
O=C1CSC(c2ccc(F)cc2)N1c1ccccc1F (stereo unspecified),-30,0,-3,-7,-21,-1
